High-throughput results as filed in PubChem BioAssay.
In the library only some 11% were active in any assay of this set; here they are far more common.
PNC assembly inh: perinucleolar compartment assembly inhibition; PC3M PTB-GFP, PNC prevalence imaging, 16 h; hits give low values; activity change (PNC), negative = inhibition, % at 10 µM; 140,000 tested, 3.1% active;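 active = readout at or below -70, meaning at least 70% loss of cells showing the perinucleolar compartment, a nuclear body marking cancer cells; inconclusive = readout between -30 and a set limit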;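 also: plate controls were DMSO wells for no effect and camptothecin positive control wells for full effect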
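Compounds are pinned in duplicate onto adhered PC3M cells stably expressing GFP-tagged PTB and incubated 16 h at 37 C. Cells are then fixed, nuclei stained with Hoechst, and PNC-positive cells counted.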
HPGD block: inhibitors of human 15-hydroxyprostaglandin dehydrogenase (HPGD). P15428. purified HPGD, NADH fluorescence kinetic, PGE2 substrate. Potency, µM, for inactives: top-dose activity change, negative = inhibition, most hits filed as inhibitors. 150,000 tested, 4.3% active. AID 894; active = well fitted inhibition curve with a large enough effect, not every such curve was filed as active; inconclusive = small, poorly fitted or top-dose-only effect, or another doubt; inactive = no such curve, though single readings can be large or run the other way; also: potency is read from the fitted curve at half-maximal effect
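20 nM HPGD preincubated 15 min at room temperature with compound in 50 mM Tris-HCl pH 8, 0.01% Tween 20. Started with 1 mM NAD+ and 30 uM prostaglandin E2; NADH fluorescence (360/450 nm) read 5 times over 30-s intervals, last minus first.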
ALDH1A1 inh: ALDH1A1 (human) enzyme inhibition | Purified ALDH1A1, NADH fluorescence, propionaldehyde substrate | 220,000 tested, 7.3% active | P00352 | Potency, µM (top dose mostly 75.3 µM), for the others: at the highest dose activity, negative = inhibition, actives largely listed as inhibitors | AID 1030; active = well fitted inhibition curve with a large enough effect, not every such curve was filed as active; inconclusive = small, poorly fitted or top-dose-only effect, or another doubt; inactive = no such curve, though single readings can be large or run the other way;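 also: potency is read from the fitted curve at half-maximal effect; plate controls were no enzyme wells and a reference inhibitor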
Target sequence (P00352 whole entry, looked up): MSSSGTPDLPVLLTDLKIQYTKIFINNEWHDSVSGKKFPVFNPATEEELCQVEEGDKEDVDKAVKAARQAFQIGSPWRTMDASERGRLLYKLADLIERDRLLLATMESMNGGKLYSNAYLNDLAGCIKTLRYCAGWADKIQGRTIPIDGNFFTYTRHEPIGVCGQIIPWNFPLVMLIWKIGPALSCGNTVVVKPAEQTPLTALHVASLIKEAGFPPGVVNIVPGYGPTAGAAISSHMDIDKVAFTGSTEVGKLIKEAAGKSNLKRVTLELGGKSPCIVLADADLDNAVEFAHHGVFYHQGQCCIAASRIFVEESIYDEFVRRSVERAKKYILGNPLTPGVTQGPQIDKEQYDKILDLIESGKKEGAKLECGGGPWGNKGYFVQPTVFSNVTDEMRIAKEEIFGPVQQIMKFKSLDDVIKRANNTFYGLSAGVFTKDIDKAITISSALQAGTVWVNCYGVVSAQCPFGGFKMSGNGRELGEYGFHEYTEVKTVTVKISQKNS
IMPase cell inh: membrane-permeable compound that blocks inositol monophosphatase; AID 901; 120,000 tested, under 10 active; P97697; inhibition (IP1 accumulation), % at 46.1 µM; CHO-M1 cells, IP1 accumulation, HTRF TR-FRET ratio; active = well fitted curve in the direction sought with a large enough effect in the signal ratio, not every such curve was filed as active; inconclusive = small, poorly fitted or top-dose-only effect, or a change in a side signal; inactive = no such curve, though single readings can be large or run the other way; the % refers to the signal ratio;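 also: cells stimulated with carbachol in lithium chloride buffer; plate controls were DMSO basal wells for no effect and reference inhibitor wells for full effect; higher means more IMPase inhibition seen as more IP1 and lower FRET ratio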
Target sequence (P97697 whole entry, looked up): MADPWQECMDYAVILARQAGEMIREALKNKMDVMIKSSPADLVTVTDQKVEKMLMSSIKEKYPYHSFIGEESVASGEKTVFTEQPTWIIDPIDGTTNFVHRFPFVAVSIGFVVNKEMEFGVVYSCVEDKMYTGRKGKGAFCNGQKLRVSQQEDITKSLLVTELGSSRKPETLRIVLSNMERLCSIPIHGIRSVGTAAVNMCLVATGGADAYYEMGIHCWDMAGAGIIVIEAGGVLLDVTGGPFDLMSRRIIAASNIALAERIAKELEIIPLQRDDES
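CHO-M1, 2000 cells/well, cultured 16–30 h; cpd up to 46 uM; carbachol (50 uM solution, stimulation buffer w/ 50 mM LiCl, pH 7.4), 30 min 37C; IP-One TR-FRET, 10 min RT; Ex 320/Em 665, 620; Hill-fit AC50.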
IMPase Li inh: cell-permeable IMPase inhibitors with lithium potentiation; AID 1457; 210,000 tested, 0.35% active; Potency, µM (top dose mostly 59.4 µM), without a hit: top-dose activity, negative = IMPase inhibition, most hits filed as inhibitors; CHO-M1 cells, IP1 TR-FRET (IP-One), carbachol + lithium;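 also: IP1 builds up when IMPase is blocked and the TR-FRET signal falls; potency is read from the fitted curve at half-maximal effect; plate controls were basal vehicle for no effect and high inhibitor control for full effect; nearly all actives have a fitted effect of over 50% in size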
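CHO cells stably expressing M1 receptor (2000/well, cultured 16–30 h) treated 30 min at 37C with compound plus low lithium. Cytosolic IP1 by TR-FRET (665/620 ratio and 620 channel) after 10 min lysis; AC50 by Hill fit.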
ALOX12 inhib: inhibitors of human 12-lipoxygenase (ALOX12) | 150,000 tested, 0.12% active | Potency, µM (titrated, usually from 57.1 µM), inactives show at the highest dose activity change, negative = inhibition, hits mostly inhibitors | purified 12-hLO, xylenol orange hydroperoxide absorbance; also: potency is read from the fitted curve at half-maximal effect; nearly all actives have a fitted effect of over 55% in size
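Hydroperoxide output read as Fe(III)-xylenol orange absorbance, 573-to-405 nm ratio, after 30 min reaction with 40 uM arachidonic acid. Enzyme: 150 nM purified human 12hLO, 15 min compound preincubation; 25 mM Hepes pH 7.0, room temperature.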
Active calls of the source: *; [ ] = another dose, or the depositor's remark. Unless noted, calls follow the shape of the dose curve; as a rule, active = well fitted curve in the direction sought with a large enough effect; inconclusive = small, poorly fitted or top-dose-only effect, or another doubt; inactive = no such curve, though single readings can be large; an effect the other way counts as inactive or inconclusive. Unless noted, % is scaled to controls: 0 for no effect and ±100 for the full control effect.

Screening CC1CCCCN1S(=O)(=O)c1ccc(N(C(=O)c2cnccn2)C(C(=O)NC2CCCC2)c2cccs2)cc1 (centres undefined) returned PNC assembly inh inconclusive, HPGD block -6.5%, ALDH1A1 inh 3.98µM*, IMPase Li inh -2.0% and ALOX12 inhib -1.0%.
Screening CC1=NN(c2nc(-c3ccc(C)cc3)cs2)C(=O)C1N=Nc1ccccc1O (centres undefined) returned ALDH1A1 inh inconclusive and IMPase Li inh 11.5%.
For O=C(O/N=C1/CCSc2ccccc21)c1ccccc1 the results were PNC assembly inh 32.2, HPGD block 17.8µM*, ALDH1A1 inh 18.9µM*, IMPase cell inh 2.8, IMPase Li inh 14.1%[38.3 µM] and ALOX12 inhib 0.9%.
For O=C(CSc1nnnn1-c1ccccc1)N1CCCc2ccccc21 the results were PNC assembly inh -4.9, HPGD block -7.2%, ALDH1A1 inh 7.94µM*, IMPase cell inh -4.5, IMPase Li inh 4.9%[38.3 µM] and ALOX12 inhib 4.5%.
For O=S1(=O)CC/C(=N\Nc2ccccc2)c2ccsc21 the results were ALDH1A1 inh 25.1µM* and IMPase Li inh 4.2%.
For CN(C)S(=O)(=O)c1ccc(NC(=O)c2cc(-c3cccs3)nc3ccccc23)cc1 the results were PNC assembly inh 0.2, HPGD block inconclusive, ALDH1A1 inh inconclusive, IMPase Li inh -0.7% and ALOX12 inhib 0.0%.
Nn1c(COc2ccccc2)nc2ccccc2c1=O was read as PNC assembly inh -88.8*, HPGD block -11.8%, ALDH1A1 inh 1.4%, IMPase cell inh -0.8, IMPase Li inh -7.4%[38.3 µM] and ALOX12 inhib 3.3%.
`COc1ccc(-c2oc3ncn4nc(-c5ccccc5Cl)nc4c3c2-c2ccc(OC)cc2)cc1` gave IMPase cell inh -8.7.
`CC(=O)Nc1ccc(S(=O)(=O)NC(C)C(=O)NCCc2ccc(F)cc2)cc1` (centres undefined) gave ALDH1A1 inh -2.5% and IMPase Li inh -3.7%.
COc1ccc(-c2nnc(SCC(=O)Nc3sc4c(c3C#N)CCCC4)n2-c2ccccc2)cc1 was read as PNC assembly inh -86.0*, HPGD block -11.2%, ALDH1A1 inh inconclusive, IMPase cell inh -12.7, IMPase Li inh 14.5% and ALOX12 inhib 5.5%.
`CN(C)c1ccc(-c2nn3c(-c4cccnc4)nnc3s2)cc1` gave PNC assembly inh inconclusive, HPGD block -17.5%, ALDH1A1 inh inconclusive, IMPase cell inh 4.5, IMPase Li inh 31.0%[38.3 µM] and ALOX12 inhib 3.7%.
Screening COc1ccc(C(=O)/C=C/c2ccc(OC)c(Cn3nnc4ccccc43)c2)cc1 returned PNC assembly inh inconclusive, HPGD block inconclusive, ALDH1A1 inh 11.2µM*, IMPase cell inh -1.2, IMPase Li inh 21.7% and ALOX12 inhib -2.4%.
Screening CCOc1ccccc1NC(=O)N1c2ccccc2Sc2ccccc21 returned IMPase cell inh 3.2.
For COc1ccccc1CC(=O)NCc1ccc2c(c1)OCO2 the results were PNC assembly inh -23.2, HPGD block 14.1µM*, ALDH1A1 inh inconclusive, IMPase cell inh inconclusive, IMPase Li inh 35.5%[38.3 µM] and ALOX12 inhib -4.7%.
Screening CCCCC1=CC2=C(c3ccco3)C(=O)C(C)(OC(=O)c3ccc(Cl)nc3)C(=O)C2=CO1 (centres undefined) returned HPGD block -12.1%, ALDH1A1 inh 4.9%, IMPase Li inh 10.0% and ALOX12 inhib -4.4%.
COCCCn1c(=S)[nH]c2sc3c(c2c1=O)CCCS3 was read as ALDH1A1 inh 25.1µM* and IMPase Li inh inconclusive.
COc1ccc(S(=O)(=O)N2CCOCC2)cc1NC(=O)CSc1n[nH]c(C(C)C)n1 was read as ALDH1A1 inh 25.1µM* and IMPase Li inh -1.3%.
Clc1cccc(C=NC=Nc2cccc(Cl)c2)c1 was read as HPGD block -2.4%, ALDH1A1 inh 9.4%, IMPase cell inh 12.1, IMPase Li inh 32.9% and ALOX12 inhib 0.7%.
C=CCOC(=O)NC(c1ccc(F)c(F)c1)C(C(=O)CCl)C(=O)OC (centres undefined) was read as HPGD block -22.2%, ALDH1A1 inh 10µM* and IMPase Li inh 17.8%.
Screening S=C1NC(c2ccccc2)=CC(c2ccccc2)N1 (centres undefined) returned ALDH1A1 inh 0.891µM* and IMPase Li inh -0.6%.
Screening COc1ccc(Cl)cc1NC(=S)Nc1cccnc1 returned ALDH1A1 inh -1.0% and IMPase Li inh -0.3%.
Screening CCCNC(=O)OC[C@@H]1O[C@H](CCO/N=C(\C)CCC(=O)OC[C@@H]2O[C@H](c3ccccc3)C=C[C@@H]2Oc2ccc(OC)cc2)C=C[C@@H]1Oc1ccc(OC)cc1 returned ALDH1A1 inh -1.9%[13.5 µM].
`C=CCN1C(=O)C2(NC(=O)c3ccccc3N2)c2ccccc21` (centres undefined) gave ALDH1A1 inh inconclusive and IMPase Li inh -3.0%.
For O=C(NC(=S)N1CCCCCC1)c1ccc(Cl)cc1Cl the results were ALDH1A1 inh 3.1% and IMPase Li inh 2.3%.
Screening Cc1cccc(CCNC(=O)C2CCN(S(=O)(=O)c3ccccc3)CC2)c1 returned ALDH1A1 inh -10.8% and IMPase Li inh 0.7%.
`Cc1ccnc(NC(=O)CCC(=O)N(CC(=O)NCCc2ccccc2)Cc2ccco2)c1` gave PNC assembly inh 3.6, HPGD block -6.7%, ALDH1A1 inh 7.94µM*, IMPase cell inh 20.4, IMPase Li inh 18.4%[38.3 µM] and ALOX12 inhib -6.0%.
Screening O=C(O/N=C\c1ccc(N2CCCCC2)c([N+](=O)[O-])c1)c1c(F)cccc1F returned PNC assembly inh 23.3, HPGD block -19.9%, ALDH1A1 inh 17.8µM*, IMPase cell inh 5.2, IMPase Li inh 11.1%[38.3 µM] and ALOX12 inhib 6.1%.
